Sampled rows, rich in hits. Any-hit rate of the full collection: about 4.4%.
p53ts 39C kill: qHTS Screen for Compounds that Selectively Target Cancer Cells with p53 Mutations: Cytotoxicity of p53ts Cells at the Nonpermissive Temperature | AID 902, 2007 | Potency, µM (top dose mostly 46.1 µM), inactives show at the top dose activity change, negative = cell killing, hits mostly cytotoxic | H1299-p53A138V viability at 39C, ATP luminescence, 24 h | 130,000 tested, 1.5% active; further: nearly all actives have a fitted effect of over 55% in size
ALOX12 inhib: qHTS Assay for Inhibitors of 12-hLO (12-human lipoxygenase); 150,000 tested, 0.12% active; Potency, µM (highest dose often 57.1 µM), for the others: at the highest dose activity change, negative = inhibition, most hits filed as inhibitors; purified 12-hLO, xylenol orange hydroperoxide absorbance; further: nearly all actives have a fitted effect of over 55% in size
Target sequence (P18054 whole entry, looked up): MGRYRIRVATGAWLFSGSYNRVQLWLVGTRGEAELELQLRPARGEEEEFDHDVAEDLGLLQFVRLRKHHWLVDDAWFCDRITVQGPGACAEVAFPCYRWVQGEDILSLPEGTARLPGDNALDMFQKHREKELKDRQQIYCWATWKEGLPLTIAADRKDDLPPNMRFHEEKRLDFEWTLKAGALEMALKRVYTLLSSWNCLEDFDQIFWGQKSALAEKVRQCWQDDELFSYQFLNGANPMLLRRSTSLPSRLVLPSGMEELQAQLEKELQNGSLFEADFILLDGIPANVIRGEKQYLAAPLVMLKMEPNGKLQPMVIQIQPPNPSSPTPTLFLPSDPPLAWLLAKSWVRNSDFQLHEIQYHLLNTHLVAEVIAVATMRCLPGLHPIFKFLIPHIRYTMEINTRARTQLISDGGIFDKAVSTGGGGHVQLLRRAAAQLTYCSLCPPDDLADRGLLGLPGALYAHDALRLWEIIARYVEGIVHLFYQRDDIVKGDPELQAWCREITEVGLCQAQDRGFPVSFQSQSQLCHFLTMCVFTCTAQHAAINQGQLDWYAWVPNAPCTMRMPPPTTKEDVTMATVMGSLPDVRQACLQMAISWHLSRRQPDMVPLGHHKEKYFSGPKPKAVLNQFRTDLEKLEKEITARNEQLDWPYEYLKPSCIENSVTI
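Purified human 12hLO (150 nM), preincubated 15 min with compound, then 40 uM arachidonic acid for 30 min, room temperature, Hepes pH 7.0 with 0.01% Triton X-100. Hydroperoxide detected by ferrous iron/xylenol orange; 573/405 nm absorbance ratio gives reaction progress.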
HPGD inh: qHTS Assay for Inhibitors of HPGD (15-Hydroxyprostaglandin Dehydrogenase); Potency, µM, for the others: top-dose activity change, negative = inhibition, hits mostly inhibitors; 15-hydroxyprostaglandin dehydrogenase [NAD(+)] (Homo sapiens), P15428; 150,000 tested, 4.3% active; purified HPGD, NADH fluorescence kinetic, PGE2 substrate; AID 894, 2007; active means well fitted inhibition curve with a large enough effect, not every such curve was filed as active; inconclusive means small, poorly fitted or top-dose-only effect, or another doubt; inactive means no such curve, though single readings can be large or run the other way
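20 nM HPGD preincubated 15 min at room temperature with compound in 50 mM Tris-HCl pH 8, 0.01% Tween 20. Started with 1 mM NAD+ and 30 uM prostaglandin E2; NADH fluorescence (360/450 nm) read 5 times over 30-s intervals, last minus first.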
p53ts 32C tox: qHTS Screen for Compounds that Selectively Target Cancer Cells with p53 Mutations: Cytotoxicity of p53ts Cells at the Permissive Temperature; 130,000 tested, 0.93% active; AID 924, 2007; H1299-p53A138V at 32C, ATP luminescence viability, 24 h; Potency, µM (series often up to 46.1 µM), inactives show top-dose activity change, negative = cytotoxicity, usual class: cytotoxic;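 further: 0% = DMSO and -100% = full killing by reference compound; nearly all actives have a fitted effect of over 55% in size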
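Cells: H1299 p53ts (A138V), 600/well, pre-incubated 16–30 h at 37C. Cpd up to 46 uM, 24 h, 32C. Readout: ATPlite luminescence, 20 min RT. Normalization: DMSO vs tamoxifen 100 uM. AC50 by Hill equation.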
* hit, by the source's call; ? = inconclusive; nt = no result shown; [ ] = dose if it differs, or a comment. Unless noted, the call rests on the fitted dose curve; in most records, active means well fitted curve in the direction sought with a large enough effect; inconclusive means small, poorly fitted or top-dose-only effect, or another doubt; inactive means no such curve, though single readings can be large; an effect the other way counts as inactive or inconclusive. Unless noted, on the % scale 0 is the no-effect control and ±100 the full control effect; potency means the concentration at half of the fitted maximal effect.

SMILES	p53ts 39C kill	ALOX12 inhib	HPGD inh	p53ts 32C tox
COc1ccc(-c2cn3ccccc3n2)cc1OC	5µM*	-2%	?	3.2µM*
CCCCCCC1CC(CCc2nc(=S)[nH][nH]2)C(=O)O1 (stereo unspecified)	nt	-2%	16µM*	nt
COC(=O)c1nc2n(n1)C(c1cccc(Cl)c1)C1=C(CC(C)(C)CC1=O)N2 (stereo unspecified)	-3%	-4%	-30%	3%
O=C(CSCc1ccccc1)N/N=C/c1ccc(OCC(=O)N2CCCCC2)cc1	nt	-2%	-25%	nt
N#CC1=C(N)SC(N)=C(C#N)C1c1cccc(Oc2ccccc2)c1	3%	-18%	22µM*	-2%
Cc1ccc(-n2ncc3c(N4CCCCCC4)ncnc32)cc1	2.5µM*	nt	nt	3.2µM*
c1ccc(-c2cnn3c(-c4ccccc4)c(-c4ccccc4)nc3n2)cc1	11%	-6%	20µM*	nt
COc1ccc(C2CC(=O)N3CN(c4ccc(C)c(Cl)c4)CSC3=C2C#N)cc1 (stereo unspecified)	-16%	-27%	?	-7%
C/C(CCc1oc2ccc(Br)cc2c1-c1ccc(C)o1)=N/O	nt	-13%	20µM*	nt
CC(C)(C)N(NC(=O)c1ccccc1)C(=O)c1ccc(C(=O)N(NC(=O)c2ccccc2)C(C)(C)C)cc1	nt	1%	0%	nt
CCCCCCC(=O)N(O)C1CC(=O)N(c2ccc(C)cc2)C1=O (stereo unspecified)	nt	-30%	7.9µM*	nt
O=C(OCc1nnc(-c2ccccc2)o1)c1cc(=O)c2ccccc2o1	-3%	-3%	-9%	1%
CC1CCc2c(C(=O)NCC3CCCO3)csc2C1 (stereo unspecified)	-6%	-5%	7.9µM*	-10%
CN(C(=O)c1cccc(COc2ccc(Cl)cc2Cl)c1)c1ccccc1	nt	-2%	18µM*	nt
COc1ccc(S(=O)(=O)N2CCN(CCO)CC2)cc1-c1nnc2c3ccccc3c(C)nn12	1%	-2%	?	6%
CC1CCN(c2c(NCC3CCC(C(=O)N4CCc5ccccc5C4)CC3)c(=O)c2=O)CC1 (stereo unspecified)	nt	-1%	2.5µM*	nt
O=C(c1ccc(S(=O)(=O)Cc2cc(F)ccc2F)c([N+](=O)[O-])c1)N1CCCCC1	nt	3%	14µM*	nt
CCCc1cc(=O)[nH]c(SCc2cc(=O)oc3cc(C)c(C(C)C)cc23)n1	nt	0%	16µM*	nt
COc1cc2nc(NCc3ccc(C)cc3)n3nc(-c4ccccc4)nc3c2cc1OC	11%	nt	nt	21%
COc1ccccc1CNC(=O)CCCN1C(=O)CCn2nc(-c3cn(C)c4ccccc34)cc21	-13%	nt	nt	-4%
C=CCn1c(SCC(=O)c2ccc(OC)cc2)nnc1-c1cc2cccc(OC)c2o1	-1%	-8%	2%	2%
CCN(CC)C(=O)C1=CC(c2ccc3c(c2)OCO3)=NS(=O)(=O)N1C	-12%	nt	nt	-3%
COc1ccccc1-c1cc(C(=O)Nc2c(C)nn(Cc3ccc(Cl)cc3)c2C)no1	13µM*	nt	nt	?
Nc1ccc(C(=O)OCC(=O)N2CCc3ccccc3C2)cc1[N+](=O)[O-]	nt	7%	13µM*	nt
O=C1CCCC2=C1C(c1ccc(Br)cc1)c1c([nH]c(=S)[nH]c1=O)N2 (stereo unspecified)	-8%	?	7.1µM*	7%
SMILES	p53ts 39C kill	ALOX12 inhib	HPGD inh	p53ts 32C tox
O=c1c2cc(-c3ccccc3)sc2ncn1-n1cccc1	nt	7%	-5%	nt
COc1ccc(C(=O)NCCCn2ccnc2)cc1	0%	-9%	-8%	5%
Cc1ccc(-c2nnc(Nc3ccc(Cl)cc3)c3ccccc23)cc1S(=O)(=O)NCC1CCCO1 (stereo unspecified)	-15%	nt	nt	-4%
CCOC(=O)c1c(NC(C)=O)c2c3c(sc2n1Cc1cccc(Cl)c1)CCCC3	19%	nt	nt	13%
CCc1ccc(-c2[nH]c3c(c2-c2c(-n4cccc4)n(C)c(=O)[nH]c2=O)c(=O)[nH]c(=O)n3C)cc1	26%	nt	nt	-7%
COc1cc(/C=C(\C#N)C(=O)N2CCOCC2)cc(Br)c1O	nt	-3%	25µM*	nt
COc1ccc(-c2nc(-c3ccccc3)[nH]c(=O)c2C#N)cc1	nt	-3%	20µM*	nt
CC1CCN(c2c(NCc3ccc(C(=O)NCc4cccnc4)cc3)c(=O)c2=O)CC1	11%	-8%	?	1%
CC(=O)N1c2ccc(S(=O)(=O)NCC3CCC(C(=O)Nc4cccc(F)c4)CC3)cc2CC1C (stereo unspecified)	-18%	nt	nt	-12%
Cn1c(=O)c2cc(C(=O)N3CCN(c4ccc(Cl)cc4)CC3)sc2c2ccccc21	-4%	nt	nt	8%
N#C/C(=N\Nc1cccc(Cl)c1)C(=O)c1ccccc1	nt	-11%	-17%	nt
Cc1c(N2C(=O)/C(=C3/C(=O)N(C)c4ccccc43)SC2=S)c(=O)n(-c2ccccc2)n1C	nt	0%	7%	nt
CCCCCCCCCCCCCCCCCC(=O)O[C@H](CC(=O)O)C[N+](C)(C)C	?	-3%	nt	?

From PubChem
